This excerpt belongs to a sample that is enriched for hits.
TTR transcr act – TTR transcription activators in neuroblastoma reporter cells, primary screen, cell-based, luminescence, SH-SY5Y, TTR promoter Gaussia luciferase | 100% = recombinant luciferase protein wells | activation, % at 16.7 µM | 92,000 tested, 1.3% active | AID 1117267, 2014;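 active = activation above the mean of all tested compounds plus 3 SD, cut at about 9.5% in these data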;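 note: cells exposed to compounds for one day before reading; 0% = median of all test compound wells on the plate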
TTR inh HuH7 – TTR promoter reporter inhibitors in hepatoma cells, counter-screen for TTR transcription activator project, cell-based, luminescence, HuH7 hepatoma; HuH7 TTR promoter-Gaussia luciferase reporter; 1,100 tested, 4% active; AID 1117279, 2014; shares compounds with TTR transcr act; inhibition, % at 16.7 µM;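 active = average inhibition above the solvent-only control wells' mean plus 3 SD, cut at about 15% in these data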;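 note: 0% = cells with DMSO only and 100% = cells with inhibitor control FD; inhibitors lower well luminescence so higher value means more inhibition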
TTR up confirm – TTR transcription activators, retest, confirmation, cell-based, luminescence, SH-SY5Y, triplicate | shares compounds with TTR transcr act | SHSY5Y TTR promoter Gaussia luciferase; 100% = purified Lucia enzyme wells, no cells | activation, % at 16.7 µM | 1,100 tested, under 10 active | AID 1117280, 2014;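 active = mean activation above a set limit taken from the earlier primary screen, cut at about 11% in these data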;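 note: 0% = DMSO-treated cells and 100% = recombinant Lucia luciferase without cells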
An asterisk follows results filed as active.

For Cc1ccccc1NC(=O)N1Cc2ccccc2-n2nncc2C1 the results were TTR transcr act 0.2.
Screening NC(Cc1ccccc1)[P+](=O)O (centres undefined) returned TTR transcr act 6.2.
`S=P(c1ccccc1)(c1ccccc1)c1cnc2ccccn12` gave TTR transcr act -0.4.
`CC(C)NC1(c2ccccc2)CCCCC1` gave TTR transcr act -1.0.
`O=C1CC[C@@]2(O)[C@H]3Cc4ccc(O)c5c4[C@@]2(CCN3CC2CC2)C1O5` (some centres undefined) gave TTR transcr act -0.6.
`CNC1(c2ccccc2Cl)CCCCC1=O` (centres undefined) gave TTR transcr act 15.6*, TTR inh HuH7 -3.1 and TTR up confirm -0.6.
Screening CN(C)CC1CSCCC1(O)c1ccccc1Cl (centres undefined) returned TTR transcr act 2.1.
O=CC(Cl)P(=O)(N1CCOCC1)N1CCOCC1 (centres undefined) was read as TTR transcr act 0.9.
For Cn1c(O)c(/C=C2\N=c3ccccc3=C2CCNC(=S)NC2CC2)c(=O)n(C)c1=O the results were TTR transcr act 13.3*, TTR inh HuH7 17.2* and TTR up confirm -0.3.
CCC(NC(=O)OCc1ccccc1)P(=O)(Oc1ccccc1)Oc1ccccc1 (centres undefined) was read as TTR transcr act -0.5.
`COC(=O)C1=Nc2ccccc2/C1=C\c1c(O)n(C)c(=O)n(C)c1=O` gave TTR transcr act 0.0.
For CC(C)C(NC(=O)OCc1ccccc1)P(=O)(Oc1ccccc1)Oc1ccccc1 (centres undefined) the results were TTR transcr act 0.2.
Screening COc1cc(O)c2c(c1)/C=C/C[C@H](O)[C@H](O)[C@@H](O)/C=C/C[C@H](C)OC2=O returned TTR transcr act 0.8.
Screening Clc1ccc([C@H]2CC3CCC2N3)cn1 (some centres undefined) returned TTR transcr act -1.9.
CCOC(=O)CNC(=O)N1Cc2ccccc2-n2nncc2C1 was read as TTR transcr act -1.2.
C[C@H](NC(=O)OCc1ccccc1)[P+](=O)O was read as TTR transcr act 0.3.
COc1ccc(-n2c(C)cc(C(=O)C[N+]34CCN(CC3)CC4)c2C)cc1 was read as TTR transcr act 9.9*, TTR inh HuH7 -8.4 and TTR up confirm 2.7.
CC(C(=O)c1c[nH]c2ccccc12)N1CCOCC1 (centres undefined) was read as TTR transcr act 2.1.
`CCC12CCN(CC3(O)CC3)C(Cc3ccc(O)cc31)C2(C)C` (centres undefined) gave TTR transcr act 3.9.
Screening O=C(C(=O)N1CCC2(CC1)OCCO2)c1c[nH]c2ccccc12 returned TTR transcr act 10.5*, TTR inh HuH7 -6.6 and TTR up confirm 0.1.
Screening CN1CCN(c2nc([N+](=O)[O-])nn2C)CC1 returned TTR transcr act 0.9.
O=P(/C(=N/O)N1CCOCC1)(N1CCOCC1)N1CCOCC1 was read as TTR transcr act 12.3*, TTR inh HuH7 -9.6 and TTR up confirm -0.5.
O=C(c1ccccc1)N1CCC2(CC1)OCCO2 was read as TTR transcr act 0.2.
Screening Cn1cc(P(=S)(c2ccccc2)c2ccccc2)c2ccccc21 returned TTR transcr act 6.9.
`COP(=O)(C(=O)Nc1ccccc1)C(CC(C)C)NC(=O)OCc1ccccc1` (centres undefined) gave TTR transcr act 2.4.
`COC(=O)C1C(c2ccc(F)cc2)CC2CCC1N2C` (centres undefined) gave TTR transcr act -0.4.

Compound activity deposited in PubChem by The Scripps Research Institute Molecular Screening Center.
